Measured values from PubChem BioAssay.
Activity calls are given as the source filed them.

What was measured:
[1] = molecular target: NADPH oxidase 4 (Homo sapiens) (UniProt Q9NPH5); assay: compounds shifting NOX4 Amplex Red fluorescence – cell-based, HEK293-NOX4, tetracycline-induced, NOX inhibitor project, primary screen (AID 1160); details: HEK293-NOX4, Amplex Red H2O2 fluorescence, 45 min; higher = more signal, called active from +8 up or from −8 down
[2] = molecular target: NADPH oxidase 5 (Homo sapiens) (UniProt Q96PH1); assay: compounds shifting NOX5 Amplex Red fluorescence – cell-based, HEK293-NOX5, NOX inhibitor project, primary screen (AID 1161); details: HEK293-NOX5, ionomycin, 45 min, higher = more signal
[3] = compound effects on lung adenocarcinoma cell viability – A549, calcein-AM fluorescence, 48 h, basal, profiling panel (AID 1162); details: higher = more signal; further: test concentration not given here
[4] = compound effects on differentiated 3T3-L1 adipocyte viability – cell-based, 3T3-L1 adipocytes, calcein-AM fluorescence, 48 h, basal, profiling panel (AID 1163); details: 3T3-L1 adipocytes viability, higher = more signal; further: test concentration not given here
[5] = compound effects on hepatocellular carcinoma cell viability – HepG2, calcein-AM fluorescence, 48 h, basal, profiling panel (AID 1164); details: higher = more signal; further: test concentration not given here
[6] = compound effects on multiple myeloma cell viability – MM1S, calcein-AM fluorescence, 48 h, basal, profiling panel (AID 1165); details: higher = more signal;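 further: viability of MM1S multiple myeloma cells under basal unstimulated conditions; test concentration not given here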
[7] = calcein-AM signal in unstimulated myeloma cells – cell-based, calcein-AM fluorescence, 48 h, PK04 Diversity Set, profiling panel (AID 1166); details: RPMI8226 myeloma viability, higher = more signal;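 further: cells grown under basal conditions without added stimulus; test concentration not given here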
[8] = JC-1 mitochondrial signal, unstimulated HepG2 cells – cell-based, JC-1 fluorescence, 24 h, 100 nL compound, profiling panel (AID 1167); details: HepG2 mitochondrial potential, higher = more signal; further: test concentration not given here
[9] = JC-1 mitochondrial signal, unstimulated adipocytes – cell-based, JC-1 fluorescence, 3T3-L1 adipocytes, 24 h, 100 nL compound, profiling panel (AID 1168); details: JC-1 mitochondrial fluorescence, higher = more signal, called active from +8 up or from −8 down; further: test concentration not given here
[10] = JC-1 mitochondrial signal, unstimulated myeloma cells – cell-based, JC-1 fluorescence, RPMI8226, 24 h, 100 nL compound, profiling panel (AID 1169); details: JC-1 mitochondrial potential fluorescence, higher = more signal; further: test concentration not given here
[11] = JC-1 mitochondrial signal, unstimulated MM1S myeloma – cell-based, JC-1 fluorescence, 24 h, 100 nL compound, profiling panel (AID 1170); details: MM1S mitochondrial potential, higher = more signal; further: test concentration not given here
[12] = resazurin metabolic signal in A549 cells – cell-based, resazurin fluorescence, 24 h, PK04 Diversity Set, profiling panel (AID 1171); details: A549 viability, higher = more signal, called active from +8 up or from −8 down; further: test concentration not given here
[13] = resazurin metabolic signal in HepG2 cells – cell-based, resazurin fluorescence, 24 h, PK04 Diversity Set, profiling panel (AID 1172); details: HepG2 viability, higher = more signal; further: test concentration not given here
[14] = budding yeast growth changes without added modifier – OD600, strain BY4716, 24 h, basal condition, primary screen (AID 1173); details: S. cerevisiae BY4716 growth, OD600, 24 h; higher = more signal, called active from +8 up or from −8 down
[15] = viability profiling in MM1S myeloma cells – cell-based, resazurin fluorescence, basal, 24 h, PK04 Diversity Set, profiling panel (AID 1174); details: higher = more signal, called active from +8 up or from −8 down; further: test concentration not given here
[16] = molecular target: Dihydroorotate dehydrogenase (quinone), mitochondrial (Plasmodium falciparum (isolate 3D7)) (UniProt Q08210); assay: inhibition of P. falciparum DHODH – biochemical, C-terminal His tag, absorbance 600 nm, primary screen (AID 1175); details: PfDHODH enzyme, DCIP absorbance 600 nm; higher = more signal, called active from +8 up or from −8 down;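 further: recombinant parasite enzyme with a five histidine tag at its C terminus; test concentration not given here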
[17] = growth modulation of vineyard yeast isolate – strain RM11-1a, OD600, basal, 24 h, primary screen (AID 1177);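 further: cultures grown under basal conditions with no added stressor; test concentration not given here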; details: S. cerevisiae RM11-1a growth, OD600, 24 h; higher = more signal, called active from +8 up or from −8 down
[18] = growth of efflux-deficient E. coli DRC39 – strain DRC39, OD650, 24 h, E. coli filamentation inducers, primary screen (AID 1178);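 further: growth measured as culture turbidity by optical density at 650 nm; test concentration not given here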; details: E. coli DRC39 acrAB, higher = more signal, called active from +8 up or from −8 down
[19] = growth of efflux-deficient E. coli DRC39 – strain DRC39, OD650, 48 h, E. coli filamentation inducers, primary screen (AID 1179);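 further: screen aims at cell division blockers that make cells filament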; details: E. coli DRC39 delta-acrAB growth, higher = more signal, called active from +8 up or from −8 down
[20] = viability profiling in RPMI8226 myeloma cells – cell-based, resazurin fluorescence, basal, 24 h, PK04 Diversity Set, profiling panel (AID 1180); details: higher = more signal;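 further: RPMI8826 multiple myeloma cell line at 5000 cells per well; test concentration not given here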

Sequence of NADPH oxidase 5 (Homo sapiens) (Q96PH1 whole entry, looked up): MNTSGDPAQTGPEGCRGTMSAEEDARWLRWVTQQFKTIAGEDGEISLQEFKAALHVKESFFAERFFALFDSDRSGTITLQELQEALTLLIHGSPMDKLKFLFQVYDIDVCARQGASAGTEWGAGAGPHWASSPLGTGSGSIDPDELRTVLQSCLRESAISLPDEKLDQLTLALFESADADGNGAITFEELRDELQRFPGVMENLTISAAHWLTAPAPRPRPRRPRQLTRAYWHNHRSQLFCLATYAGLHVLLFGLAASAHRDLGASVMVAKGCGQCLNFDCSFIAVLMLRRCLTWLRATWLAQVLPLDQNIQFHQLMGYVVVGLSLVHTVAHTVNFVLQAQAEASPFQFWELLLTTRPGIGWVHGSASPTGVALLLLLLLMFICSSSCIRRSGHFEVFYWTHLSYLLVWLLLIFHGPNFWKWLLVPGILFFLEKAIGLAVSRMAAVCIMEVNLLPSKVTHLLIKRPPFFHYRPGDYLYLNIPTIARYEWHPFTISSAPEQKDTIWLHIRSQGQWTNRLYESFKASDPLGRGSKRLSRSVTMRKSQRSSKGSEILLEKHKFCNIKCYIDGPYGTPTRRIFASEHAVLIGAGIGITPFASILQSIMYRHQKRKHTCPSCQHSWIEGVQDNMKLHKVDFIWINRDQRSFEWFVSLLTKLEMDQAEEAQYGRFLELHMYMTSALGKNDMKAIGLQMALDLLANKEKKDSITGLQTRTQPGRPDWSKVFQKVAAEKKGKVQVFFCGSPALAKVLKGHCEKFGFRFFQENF
Sequence of Dihydroorotate dehydrogenase (quinone), mitochondrial (Plasmodium falciparum (isolate 3D7)) (Q08210 whole entry, looked up): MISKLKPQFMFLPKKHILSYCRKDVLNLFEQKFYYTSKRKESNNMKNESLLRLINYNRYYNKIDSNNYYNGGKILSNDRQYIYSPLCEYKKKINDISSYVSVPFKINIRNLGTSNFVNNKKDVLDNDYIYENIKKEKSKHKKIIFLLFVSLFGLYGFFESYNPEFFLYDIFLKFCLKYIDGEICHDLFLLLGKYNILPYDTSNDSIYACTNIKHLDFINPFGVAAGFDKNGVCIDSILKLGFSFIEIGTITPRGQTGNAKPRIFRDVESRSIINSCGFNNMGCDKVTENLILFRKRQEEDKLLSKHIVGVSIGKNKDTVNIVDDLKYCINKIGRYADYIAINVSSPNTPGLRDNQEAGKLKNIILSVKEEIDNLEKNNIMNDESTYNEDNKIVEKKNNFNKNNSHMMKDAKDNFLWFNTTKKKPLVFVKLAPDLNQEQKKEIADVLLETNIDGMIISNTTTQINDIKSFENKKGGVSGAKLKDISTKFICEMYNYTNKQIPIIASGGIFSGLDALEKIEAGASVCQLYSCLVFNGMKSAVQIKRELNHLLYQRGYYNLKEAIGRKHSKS
Sequence of NADPH oxidase 4 (Homo sapiens) (Q9NPH5 whole entry, looked up): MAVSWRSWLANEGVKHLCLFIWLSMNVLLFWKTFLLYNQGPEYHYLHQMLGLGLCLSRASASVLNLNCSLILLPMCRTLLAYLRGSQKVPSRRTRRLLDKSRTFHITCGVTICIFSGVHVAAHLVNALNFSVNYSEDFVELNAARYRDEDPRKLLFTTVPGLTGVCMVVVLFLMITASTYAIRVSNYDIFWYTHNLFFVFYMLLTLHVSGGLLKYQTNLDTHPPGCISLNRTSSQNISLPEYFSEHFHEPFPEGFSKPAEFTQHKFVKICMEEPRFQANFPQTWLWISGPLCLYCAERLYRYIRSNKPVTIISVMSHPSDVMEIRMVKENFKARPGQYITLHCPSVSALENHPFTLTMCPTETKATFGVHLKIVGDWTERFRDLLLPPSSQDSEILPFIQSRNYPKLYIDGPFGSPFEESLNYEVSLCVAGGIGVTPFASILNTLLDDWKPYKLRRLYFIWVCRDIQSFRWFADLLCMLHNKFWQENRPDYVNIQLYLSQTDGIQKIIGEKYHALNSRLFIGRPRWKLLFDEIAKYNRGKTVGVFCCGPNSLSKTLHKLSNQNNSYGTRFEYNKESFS

Structure (SMILES) | z-score [1] | z-score [2] | z-score [3] | z-score [4] | z-score [5] | z-score [6] | z-score [7] | z-score [8] | z-score [9] | z-score [10] | z-score [11] | z-score [12] | z-score [13] | z-score [14] | z-score [15] | composite z-score [16] | z-score [17] | z-score [18] | z-score [19] | z-score [20]
O=C1O[C@@H](c2ccccc2)[C@@H](c2ccccc2)N2[C@@H](c3ccc(OCCO)cc3)[C@]3(C(=O)Nc4ccc(C#CC5(O)CCCCCC5)cc43)[C@@H](C(=O)NC[C@H](O)c3ccccc3)[C@H]12 | 1.14 (inactive) | 0.427 | 0.71 | 1.71 | 0.394 | -0.987 | 0.208 | -1.7 | 0.548 (inactive) | -0.535 | -0.197 | 0.883 (inactive) | 0.18 | 0.842 (inactive) | 0.786 (inactive) | 0.935 (inactive) | 2.1 (inactive) | 1.06 (inactive) | 1.12 (inactive) | 0.966
CC(C)NC(=O)[C@@H]1c2ccccc2C(=O)N(Cc2cc(F)cc(C(F)(F)F)c2)[C@H]1c1ccc(CO)cc1 | 1.08 (inactive) | 0.949 | 1.48 | 1.41 | 0.813 | 0.404 | 0.252 | 1.59 | -0.64 (inactive) | -0.834 | 0.621 | 1.84 (inactive) | 0.641 | -0.518 (inactive) | 1.39 (inactive) | -0.243 (inactive) | -0.284 (inactive) | 1.33 (inactive) | 0.326 (inactive) | 1.5
COc1c(C)cc(-c2cc3c(c(CCc4ccccc4)n2)[Si](C(C)C)(C(C)C)OC3)cc1C | 0.907 (inactive) | -0.11 | 0.483 | 1.27 | -0.277 | -1.5 | 0.0965 | -2.26e-05 | 0.334 (inactive) | 0.667 | 0.168 | 1.38 (inactive) | 1.64 | -0.966 (inactive) | 1.93 (inactive) | -0.545 (inactive) | -1.43 (inactive) | 1.75 (inactive) | 1.08 (inactive) | 1.37
O=C(NCC(F)(F)F)[C@@H]1c2ccccc2C(=O)N(C2Cc3ccccc3C2)[C@H]1c1ccc(CO)cc1 | 1.23 (inactive) | -1.23 | 2.25 | 0.752 | -0.016 | 0.557 | -1.11 | 3.1 | 0.676 (inactive) | 0.0903 | -0.0546 | 1.05 (inactive) | 0.983 | -1.06 (inactive) | 1.49 (inactive) | -1.16 (inactive) | -0.763 (inactive) | 0.46 (inactive) | 0.249 (inactive) | 1.61
CC1CC/C=C\[C@H]2OC34C=CCN(C(C)C)C(=O)[C@H]3N(C(CO)C(C)C)C(=O)[C@@H]4C2C(=O)O1 (stereo not given in full) | 0.743 (inactive) | 1.79 | 1.06 | 0.252 | -0.0224 | 1.4 | 0.652 | 0.686 | 1.39 (inactive) | -0.723 | 1.62 | 0.351 (inactive) | 0.788 | -0.718 (inactive) | 1.15 (inactive) | -1.87 (inactive) | -0.488 (inactive) | 1.36 (inactive) | 1.46 (inactive) | 0.838
O=c1n(-c2ccccc2)c(=O)n2n1CC(COc1ccccc1)=C1[C@@H](CCc3ccccc3)OB(O)C[C@@H]12 | -0.0712 (inactive) | -1.03 | 1.81 | 0.0728 | -0.28 | -0.0893 | -0.364 | -0.251 | 1.31 (inactive) | -0.555 | 0.615 | -0.665 (inactive) | 0.312 | -2.19 (inactive) | -0.933 (inactive) | 0.91 (inactive) | -0.424 (inactive) | 2.4 (inactive) | 1.4 (inactive) | -0.672
Cc1ccc(S[C@]2(C(=O)NCCN3CCOCC3)CC(=O)N(Cc3cc(C(F)(F)F)cc(C(F)(F)F)c3)[C@@H]2c2ccc(CO)cc2)cc1 | 0.706 (inactive) | 0.754 | 0.422 | 0.947 | -0.0671 | 1.15 | 0.603 | 1.18 | 0.784 (inactive) | -0.0854 | 0.685 | 3.33 (inactive) | 1.08 | -1.76 (inactive) | 0.828 (inactive) | -0.911 (inactive) | -2.54 (inactive) | 1.01 (inactive) | 1.45 (inactive) | 0.672
C=CC[C@]1(C(=O)N2CCCCC2)COC(c2ccc(OCCCO)cc2)=N1 | -0.256 (inactive) | -3.57 | -1.48 | 1.98 | -2.29 | -3.6 | -2.3 | -0.223 | 0.322 (inactive) | -0.749 | -0.435 | -0.585 (inactive) | 1.55 | -6.59 (inactive) | -0.863 (inactive) | -0.0606 (inactive) | 0.474 (inactive) | 2.98 (inactive) | 0.693 (inactive) | 0.909
C=CCC(OC(C)=O)[C@@H]1[C@@H](N(Cc2cccc3ccccc23)C(=O)c2cccc3ccccc23)c2cc(OCCCO)ccc2N1C(=O)Cc1ccc(OC)cc1 (stereo not given in full) | -0.783 (inactive) | 1.46 | 0.725 | 2.56 | 0.486 | 1.7 | -1.28 | 3.07 | 0.451 (inactive) | 0.402 | 0.779 | -0.245 (inactive) | 0.147 | -3 (inactive) | 1.09 (inactive) | 0.848 (inactive) | -1.48 (inactive) | 1.35 (inactive) | 0.717 (inactive) | 0.301
O=C1O[C@H](c2ccccc2)[C@H](c2ccccc2)N2[C@H]1[C@@H](C(=O)Nc1nc3ccccc3s1)[C@]1(C(=O)Nc3ccc(C#CCCO)cc31)[C@H]2c1ccccc1OCCO | 0.228 (inactive) | 2.14 | -0.655 | 1.87 | 0.383 | -1 | -0.198 | -2.75 | 1.18 (inactive) | -0.8 | -1.16 | 0.411 (inactive) | 0.253 | 0.243 (inactive) | 0.228 (inactive) | -0.244 (inactive) | 1.07 (inactive) | 0.381 (inactive) | 0.391 (inactive) | -0.914
CC(C)[C@@H](C(=O)O)n1cc(-c2ccccn2)nn1 | 0.242 (inactive) | -0.24 | -0.137 | 1.05 | 0.106 | -0.0169 | 0.516 | 0.422 | 0.592 (inactive) | -0.276 | 0.414 | 0.756 (inactive) | 0.735 | -1.37 (inactive) | 1.11 (inactive) | -0.206 (inactive) | -0.52 (inactive) | 1.87 (inactive) | 1.17 (inactive) | 0.386
COC(=O)C1=CC(CCCO)=CC(C2CC2)N(Cc2cc3c(cc2Br)OCO3)C=C1C(=O)OC (stereo not given) | 1.24 (inactive) | 1.91 | 0.589 | 1.19 | 0.489 | 0.0635 | 0.627 | 1.1 | 0.857 (inactive) | -0.147 | 1.28 | 0.565 (inactive) | 0.365 | -1.81 (inactive) | 1.06 (inactive) | -0.509 (inactive) | -0.847 (inactive) | 0.489 (inactive) | -0.0093 (inactive) | 1.45
CC(C)C[C@@H]1NC(=O)[C@@H]2C[C@H](C(=O)NCCCCCNC(=O)CS)[C@H](c3cccc(OCCO)c3)N2C1=O | 0.84 (inactive) | 0.00283 | 0.221 | 1.28 | -0.646 | -1 | 0.134 | 0.236 | 0.321 (inactive) | 0.14 | 0.072 | 0.621 (inactive) | 0.474 | -0.928 (inactive) | 1.47 (inactive) | -0.168 (inactive) | -1.14 (inactive) | 0.186 (inactive) | -0.115 (inactive) | 0.673
C=C1C=C(Br)C2(OCCCO2)[C@H]2OC12 (stereo not given in full) | 0.0158 (inactive) | 0.705 | -1.53 | -0.191 | 0.817 | 0.174 | -0.0566 | 0.533 | -0.696 (inactive) | 0.305 | -0.443 | -0.54 (inactive) | -0.92 | -0.353 (inactive) | -2.94 (inactive) | -0.99 (inactive) | 0.307 (inactive) | 0.846 (inactive) | 0.781 (inactive) | -0.846
CCCC[C@@H](O)C1=C(C)C[C@H]2C(=O)N(C)C(=O)[C@H]2[C@H]1CO | 0.914 (inactive) | 0.794 | 2.36 | -0.552 | 0.257 | 0.0991 | -0.0268 | 1.2 | 1.01 (inactive) | -0.363 | 0.613 | 0.199 (inactive) | 0.648 | -3.48 (inactive) | 0.987 (inactive) | 0.312 (inactive) | -1.09 (inactive) | 2.71 (inactive) | 1.75 (inactive) | 1.03
CCOC(=O)C[C@H]1[C@H](OC(=O)c2ccc(C(=O)c3ccccc3)cc2)[C@@H](NC(=O)Cc2ccc(OC)cc2)c2cc(OCCCO)ccc2N1C(=O)Cc1ccc(OC)cc1 | 0.79 (inactive) | 1.52 | 2.13 | 0.234 | 0.398 | 0.856 | -0.481 | 2.05 | 0.755 (inactive) | -0.131 | 0.356 | 1.54 (inactive) | 0.964 | -1.99 (inactive) | 0.0905 (inactive) | 0.735 (inactive) | -1.05 (inactive) | 1.74 (inactive) | 1.06 (inactive) | 0.678
